Screening results: PubChem BioAssay, National Center for Advancing Translational Sciences (NCATS)
Hits are enriched below; roughly 21% of the tested compounds scored in any of these assays.
Pf growth 96h = P. falciparum growth inhibition at 96 hours; P. falciparum luciferase reporter growth, 96 h; Potency, µM (top dose mostly 28.7 µM), usual class: inhibitors; hit rate 6.9% among 320,000; AID 504834
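Infected RBCs, 2% Hct / 0.05% parasitemia final; luciferase-reporter P. falciparum; cpd 96 h, 37 C, 5% CO2; luciferase detection reagent; luminescence.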
Pf growth 48h = inhibits P. falciparum growth in the first generation, 48 h; P. falciparum luciferase growth in erythrocytes, 48 h; Potency, µM (series often up to 28.7 µM), most hits filed as inhibitors; hit rate 5.9% among 310,000; AID 504832
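First compound was added to culture medium, then infected red cells at 0.1% parasitemia and 2% hematocrit (final). After incubation at 37 C under 5% CO2, luciferase detection reagent was dispensed and light output recorded.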
Cycloheximide cs = counter-screen hit for Shiga toxin inhibitors, cycloheximide; max response, %; hit rate 12% among 300,000; cell reporter, cycloheximide protein synthesis inhibition counterscreen; in the data active = max response mostly above about 13%, no sharp cut-off; inactive = mostly below about 14%; also: read at 38.3 µM for the half of the compounds with a filed dose
NS1 function inh = influenza NS1 inhibition | Potency, µM (titrated, usually from 46.1 µM) | hit rate 0.4% among 270,000 | AID 2326; calls by dose curve; also: actives are rising curves; nearly all actives have a fitted effect of over 50% in size
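A cell-based growth assay was used: compounds that relieve NS1-induced slow growth of budding yeast raise OD600. Assay medium was yeast nitrogen base with ammonium sulphate and -URA supplement, pH 6.0, with 2% galactose.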
Shiga toxin inh = blocks Shiga toxin action in Vero cells; Vero cells, Shiga toxin protein synthesis inhibition reporter; inhibition, % at 38.7 µM; hit rate 9.2% among 290,000; AID 2315; in the data active = inhibition mostly above about 28%, no sharp cut-off; inactive = mostly below about 43%
Of the large screens only hits and unclear results are named; the others gave an inactive call. Unless noted, calls follow the shape of the dose curve; as a rule, active = well fitted inhibition curve with a large enough effect; inconclusive = small, poorly fitted or top-dose-only effect, or another doubt; inactive = no such curve, though single readings can be large or run the other way.

COc1ccc(-c2nnc(-c3ccc(N)cc3)o2)cc1	Cycloheximide cs 44, Shiga toxin inh 62 (no result: Pf growth 96h)
CCOCCCNC(=O)c1ccc(NC(=O)C2=CSCCO2)cc1	none
c1csc(-c2nc(CN3CCSCC3)cs2)c1	Cycloheximide cs 45, Shiga toxin inh 76
Cc1nn2cc(-c3ccccc3)nc2[nH]c1=O	Pf growth 96h 0.657µM, Pf growth 48h inconclusive
Cc1cc(C)c2c(c1)SC1=NC(c3ccccc3)(C(F)(F)F)NC(=O)N12 (stereo unspecified)	Pf growth 48h inconclusive, Cycloheximide cs 24
Nc1c(C(=O)c2ccccc2)sc2snc(SCC(=O)c3ccccc3)c12	none
O=[N+]([O-])c1cccc(/C=N/Nc2ccccn2)c1	Pf growth 96h inconclusive, Shiga toxin inh 65 (no result: NS1 function inh)
Cc1ccc(NS(=O)(=O)c2ccc3[nH]c(=O)sc3c2)cc1	Pf growth 48h inconclusive (no result: NS1 function inh)
COc1ccc(-c2nn(-c3ccccc3)cc2C(=O)N2CCN(S(=O)(=O)c3cccc(F)c3)CC2)cc1	Pf growth 96h inconclusive, Pf growth 48h 10µM (no result: Cycloheximide cs, NS1 function inh, Shiga toxin inh)
Cc1cc(C(=O)N/N=C2\CCCC(C)C2)n[nH]1 (stereo unspecified)	Cycloheximide cs 55 (no result: Pf growth 96h)
O=C(Nc1nc(-c2cc(F)ccc2F)cs1)C1=COCCO1	none (no result: Cycloheximide cs, NS1 function inh, Shiga toxin inh)
O=C(NC(C(=O)N/N=C/c1c2ccccc2cc2ccccc12)c1n[nH]c(=O)c2ccccc12)c1ccccc1 (stereo unspecified)	Pf growth 96h 13µM, Pf growth 48h 12µM
O=C(COC(=O)C1=COCCO1)Nc1ccccc1	Cycloheximide cs 52.4, Shiga toxin inh 64.1 (no result: NS1 function inh)
COc1ccc(C)cc1NC(=O)C(Sc1nnc(Nc2cc(C)ccc2OC)s1)c1ccccc1 (stereo unspecified)	Pf growth 96h 10µM, NS1 function inh inconclusive
O=C(c1cc(-c2cccc(Cl)c2)on1)N1CCc2ccccc2C1	none
CCOC(=O)c1sc(=N)n(-c2ccc(OC)cc2)c1C	Cycloheximide cs 28
CCOC(=O)Cc1c(C)[nH]n(-c2ccccc2)c1=O	Pf growth 48h inconclusive
Cc1cccc(C2c3[nH]c4ccccc4c3CCN2C(=O)c2ocnc2C)n1 (stereo unspecified)	Pf growth 96h inconclusive
Nc1nc(-c2ccc(Oc3ccccc3)cc2)cs1	Pf growth 96h inconclusive, Cycloheximide cs 39, Shiga toxin inh 53
c1ccc(-c2nnc(C3CC(c4cccnc4)=NO3)o2)cc1 (stereo unspecified)	Cycloheximide cs 15
Cc1nc(C2COc3ccccc3O2)sc1C(=O)O (stereo unspecified)	Pf growth 96h inconclusive, Cycloheximide cs 13.1, Shiga toxin inh 70.7
COc1ccc(C2c3[nH]c4ccccc4c3C[C@H]3C(=O)N(CCCO)CC(=O)N23)c(OC)c1 (stereo partly specified)	none
COC(=O)c1ccc(NC(=O)CCN2CCCCC2)cc1	Pf growth 96h 1.5µM
C/C(=N\NC(=O)c1ccc(Cl)cc1)c1ccccn1	Pf growth 48h inconclusive, Cycloheximide cs 40, Shiga toxin inh 85
O=C(NN1C(=O)c2ccc3c4c(ccc(c24)C1=O)CC3)c1ccc(Br)cc1	none
O=C(CSc1nc2ccsc2c(=O)n1Cc1ccccc1)NCc1ccco1	Pf growth 48h inconclusive, Cycloheximide cs 47, Shiga toxin inh active (no result: Pf growth 96h)
CCOC(=O)C1=C[C@]2(CC)CCCN3CCc4c(n1c1ccccc41)[C@@H]32	Pf growth 96h 3.7µM, Pf growth 48h 5.2µM
CCCCCCCCCCCCCCCC(=O)OCC(O)C1OC(=O)C(O)=C1O (stereo unspecified)	none (no result: Pf growth 96h, Pf growth 48h, NS1 function inh)
O=C1Nc2ccccc2/C1=N\N=C\c1ccc(O)c(O)c1	none
O=C(NC1CC(=O)N(c2ccc3c(c2)OCCO3)C1)c1c(F)cccc1Cl (stereo unspecified)	none (no result: Pf growth 96h, Pf growth 48h, NS1 function inh)
C/C(N)=C(/C#N)C(=O)COC(=O)c1cccc2ccccc12	Cycloheximide cs 37, Shiga toxin inh 95
Cc1ccc2nc(SCC(=O)O)nc(C)c2c1	none
O=C(Nc1ccc2c(c1)CCC2)c1ccc(F)c(S(=O)(=O)N2CCOCC2)c1	Pf growth 96h inconclusive, Cycloheximide cs 26.5, Shiga toxin inh 35.7
CCOc1ccccc1OCCCNCc1ccco1	none
COc1cc(/C=C/C(=O)OCC(=O)NC(=O)NC(C)C)ccc1OCC#N	none
COc1ccc(N(C(C)C(=O)N2CCC(Cc3ccccc3)CC2)S(C)(=O)=O)cc1 (stereo unspecified)	Pf growth 48h inconclusive
CC1C/C(=C\c2cccnc2)C(=O)/C(=C/c2cccnc2)C1 (stereo unspecified)	Pf growth 48h 3.7µM
Cc1ccc(Nc2ncnc3sccc23)c(C)c1	Cycloheximide cs 15, Shiga toxin inh 62
CCOC(=O)CN1NC2(CCCCCCC2)NC1=S	none
COc1ccc(NC(=O)C2CCCN2c2nn3c(=O)cc(C)nc3s2)cc1 (stereo unspecified)	Pf growth 96h inconclusive
CC1CCc2nc(NC(=O)C3COc4ccccc4O3)sc2C1 (stereo unspecified)	none
Cc1ccc(Cl)cc1NC(=O)c1ccc(Cn2cc(Cl)cn2)cc1	none
CCCn1c(N)c(C(=O)CSc2nnc(N)s2)c(=O)[nH]c1=O	Pf growth 96h inconclusive (no result: Cycloheximide cs, NS1 function inh, Shiga toxin inh)
COc1ccc(S(=O)(=O)N(CC(=O)NCc2ccncc2)Cc2ccccc2)cc1	Pf growth 96h 5.22µM, Pf growth 48h inconclusive
CCOC(=O)C1CCCN(C(=O)c2ccc(S(=O)(=O)NCc3ccco3)cc2)C1 (stereo unspecified)	Pf growth 96h 11.7µM, Pf growth 48h inconclusive (no result: Cycloheximide cs, NS1 function inh, Shiga toxin inh)
Cc1cc(C)n(CC(C)(O)c2ccccc2)n1 (stereo unspecified)	none (no result: Cycloheximide cs, NS1 function inh, Shiga toxin inh)
Cc1ccc(NC(=O)C(NC2CCCc3ccccc32)c2ccccc2)cc1Cl (stereo unspecified)	Pf growth 96h inconclusive, Pf growth 48h inconclusive, Cycloheximide cs 26
COc1ccc(C(=O)NCCCN2CCCC2=O)cc1	none (no result: Pf growth 96h)
CC1CC(Nc2ccccc2N)=CC(=O)O1 (stereo unspecified)	Cycloheximide cs 28, Shiga toxin inh 48 (no result: Pf growth 96h)
Cc1sc2nc(CSc3ccc([N+](=O)[O-])cc3)[nH]c(=O)c2c1C	none
O=C(Nc1ccc(Cl)cc1)c1ccc(S(=O)(=O)N2CCOCC2)cc1	Pf growth 96h inconclusive
CN(/N=C/c1ccccc1O)C(=S)c1ccccc1	Pf growth 48h inconclusive, Cycloheximide cs 25
O=C(O)c1cc([N+](=O)[O-])c(Sc2nc3ccccc3[nH]2)c([N+](=O)[O-])c1	none (no result: Pf growth 48h)
Cc1nc(C(=O)NCc2ccccc2)sc1C1(C)CC(c2ccccc2)=NO1 (stereo unspecified)	Pf growth 96h inconclusive, Pf growth 48h inconclusive
O=S(=O)(NCC1CCCO1)c1ccc(Cl)nc1 (stereo unspecified)	none
O=C(NCc1ccco1)c1ccc2c(c1)OCCO2	Cycloheximide cs 23.9, Shiga toxin inh 26.4
CN(C(=S)Nc1ccc(SC(F)F)cc1)c1ccc(O)cc1	Cycloheximide cs 24
COC(=O)CC1C(=O)NCCN1C(=O)CSc1nc2ccc([N+](=O)[O-])cc2s1 (stereo unspecified)	Pf growth 96h inconclusive, Pf growth 48h 10µM (no result: NS1 function inh)
